This is part of a sample that, as a whole, favours compounds with a hit. Of some 83,000 tested, about 20% had one in any assay.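 Interpretation: 100, growth as untreated; towards 0, rising growth inhibition; 0, no net growth; 0 to -100, cell death. Compounds scoring below 10 were considered active.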 A number with no mark means an inactive call. Activity calls are given as the source filed them.
Each molecule was assayed on HL-60(TB) leukemia (assay: NCI-60 one-dose screen, 48 h (100 = growth as untreated, 0 = no growth, -100 = all killed)). Conditions: 10 µM unless noted.
In the case of `CCN1C(=O)N(CC)C2C1NN=c1s/c(=C3\C(=O)N(CCC(C)C)c4ccccc43)c(=O)n12` (stereo not given), the growth is reported as -38.2% (active).
With `CC1SC(c2ccc(Cl)cc2)N(CCc2cccs2)C1=O` (stereo not given) the growth was -3.88% (active).
`Cc1[nH]c(C(=O)Nc2ccccc2OC2CCNCC2)c(Cl)c1Cl` was tested, and the growth was -57.1% (active).
Molecule `COCCNC1=C(Cl)C(=O)c2ccccc2C1=O` has a growth of 110%.
In the case of `CCN1C(=O)N(CC)C2Nn3c(s/c(=C\c4ccccc4Br)c3=O)=NC21` (stereo not given), the growth is reported as -34.7% (active).
Work on `CC1=C2C(=C[C@@](C)(CO)[C@@H]2OC(=O)N(C)CCN(C)C(=O)OC(C)(C)C)C(=O)[C@](C)(O)C12CC2` yielded a growth of 46.1%.
With `CCCCCCNC(=O)Oc1ccc(/C(=C(/C)Cc2ccc(OC)cc2)c2ccc(OCCN3CCCCC3)cc2)cc1` the growth was 57.9%.
Work on `CCCC(=O)Oc1ccc(CC)cc1` yielded a growth of 97.6%.
Molecule `O=C(N/N=C/c1cc(Cl)ccc1O)c1ccccc1Nc1ccnc(C(F)(F)F)c1` has a growth of 39.3%.
`CN(C)c1ccc(N=C2C=CC(=O)c3ccccc32)cc1` was tested, and the growth was 82.2%.
`COC1CCC(N2C(=O)CNc3ncc(-c4ccc(C(C)(C)O)nc4)nc32)CC1` (stereo not given) was tested, and the growth was 11.2%.
With `CCCCN(CCCC)c1ccc(C(=N)c2ccc(N(C)C)cc2)cc1` the growth was -55.1% (active).
In the case of `CCN1CCN(c2nc(NNC(=O)c3ccc(OC)cc3)nc(N3CCN(C(c4ccccc4)c4ccccc4)CC3)n2)CC1`, the growth is reported as 18.7%.
`CCCCCOC(=O)c1cccc(NC(=O)CN(CC)CC)c1` was tested, and the growth was 101%.
With `C=CC(=O)N1CN(C(=O)C=C)CN(C(=O)C=C)C1` the growth was 25.3%.
`COc1cc(-c2c3c(cn2S(=O)(=O)c2ccccc2)-c2nc(N)sc2CC3)cc(OC)c1OC` was tested, and the growth was 13.2%.
In the case of `C#CCOc1ccc2ncnc(Nc3ccc(NC(=O)C=C)cc3)c2c1`, the growth is reported as -52.5% (active).
`Cc1[nH]c2ccccc2c1C1=CC(=O)C=CC1=O` showed a growth of 12.4%.
`Nc1ccccc1C#C/C=C\C#Cc1cccc(O)c1` was tested, and the growth was 12.6%.
For `CC(C)CCN(CCC(C)C)CC(O)c1cc2c(c3ccccc13)CCCC2` (stereo not given), the growth was 78.6%.
`Cc1ccc2nc(SCn3nnc4ccccc4c3=O)[nH]c2c1` was tested, and the growth was 80.3%.
In the case of `O=C(CSc1nccc(Nc2ccc(S(=O)(=O)Nc3nccs3)cc2)n1)c1ccc(F)cc1`, the growth is reported as 104%.
Work on `COc1cc(CNC(=O)CCCC/C=C/C(C)C)ccc1OCc1cn(-c2ccc(C(F)(F)F)cc2)nn1` yielded a growth of 85.3%.
`CC(C)(O)c1cccc(F)c1` was tested, and the growth was 70.7%.
With `COc1ccc(C2=NNC(c3sc(Cl)nc3Cl)C2)cc1` (stereo not given) the growth was 85.8%.
With `COc1cnc2c(c1)C(=O)c1c-2n(CCCN2CCC(N)CC2)c(=O)c2cc([N+](=O)[O-])ccc12` the growth was 44.3%.
In the case of `N#Cc1ccc(NC(=O)c2sc3nc4c(cc3c2N)C(=O)CCC4)cc1`, the growth is reported as 81%.
For `COc1cc(Cn2ccc3c2-c2oncc2CC3)cc(OC)c1`, the growth was 16.6%.
With `CC/C=C\C=C/C(=O)N/C=C/CC1Cc2cccc(O)c2C(=O)O1` (stereo not given) the growth was 17.4%.
In the case of `Cc1nc(Nc2ccc(F)c(Cl)c2)sc1C(=O)O`, the growth is reported as 11.6%.
Work on `CC(=O)n1cc([C@H]2CC[C@H](c3cn(C(C)=O)c4ccccc34)c3c2[nH]c2ccccc32)c2ccccc21` yielded a growth of 111%.
For `COc1ccc2c(c1OC)C(=O)O[C@@H]2[C@H]1c2c(c(C#CC#Cc3ccc(F)c(F)c3)c3c(c2OC)OCO3)CCN1C`, the growth was 76.9%.
For `CC(=O)OC[C@]12CC[C@@H](C(=O)CBr)[C@@H]1[C@H]1CC[C@@H]3[C@@]4(C)CCCNC(C)(C)[C@@H]4CC[C@@]3(C)[C@]1(C)CC2`, the growth was -18% [100 µM] (active).
`O=C(c1ccccc1)C1OC1C(=O)c1ccccc1` (stereo not given) was tested, and the growth was 22.8%.
Molecule `C=CCOc1ccc2c(c1)CC[C@@H]1[C@@H]2CC[C@@]2(C)[C@H]1CC[C@]2(C)O` has a growth of 74.6%.
Work on `C#C[C@@]1(O)[C@@H](CO)O[C@@H](n2cc(-c3ccco3)c3c(N)ncnc32)[C@@H]1O` yielded a growth of 89%.
For `C=CC(=O)N[C@H](/C=C/C(=O)OCC)Cc1ccc(-c2cc(Cl)cc(Cl)c2)cc1`, the growth was 76.5%.
For `CC1(C)CN(c2cnc(C(=O)Nc3cc(F)cc4cccnc34)cn2)CCN1`, the growth was 11.7%.
Molecule `COc1cc(C2CC(c3ccc(Nc4nc(Nc5ccc(F)cc5)nc(Nc5ccc(Cl)cc5)n4)cc3)=NN2C(C)=O)cc(OC)c1OC` (stereo not given) has a growth of 35.2%.
In the case of `O=C(CCl)Nc1ccc2c(Nc3cc(O)ccc3Cl)ncnc2c1`, the growth is reported as -53.2% (active).

Source: PubChem BioAssay (NCI)
